The values below come from PubChem BioAssay (NCI).

Test systems include NCI-H23 lung; NCI-H322M lung; HOP-62 NSCLC; NCI-H460 lung; HOP-92 NSCLC; NCI-H522 lung; A549/ATCC NSCLC; 786-0 renal; COLO 205 colon; DU-145 prostate; K-562 leukemia; MALME-3M melanoma; MDA-MB-231 breast; RXF 393 renal; SF-268 CNS; SF-295 CNS; SF-539 CNS; UACC-257 melanoma; M14 melanoma; HCT-15 colon.
What all share (experiment): NCI-60 one-dose screen, 48 h (100 = growth as untreated, 0 = no growth, -100 = all killed)
Holding throughout (details): 10 µM unless noted

The panel holds about 83,000 compounds, 20% with a hit somewhere; the sample as a whole holds those more often.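 The endpoint reported here, percent growth, reads 100 for growth as untreated, 0 for no net growth and -100 for all cells dead.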 Values without a mark were called inactive. Active and inactive are the calls of the source. How the source made its calls: active means growth percent below 10; inactive means the rest.

`COc1cc2nc(-c3cnc(N(C)C)nc3)nc(NC3CCN(Cc4ccccc4)CC3)c2cc1OC`: the growth with NCI-H23 lung was -33.8% (active); in the assay on NCI-H322M lung it was -85.7% (active); with HOP-62 NSCLC, -70.4% (active); in the assay on NCI-H460 lung it was -71.1% (active); in the assay with HOP-92 NSCLC, -76.8% (active); in the assay on NCI-H522 lung, -64.2% (active). Further, the growth is -66.3% (active) with A549/ATCC NSCLC; -71% (active) with 786-0 renal; -82.5% (active) in the assay on COLO 205 colon; -83.9% (active) with DU-145 prostate; -40.4% (active) in the assay on K-562 leukemia; -74.4% (active) in the assay on MALME-3M melanoma. For the same compound, the growth with MDA-MB-231 breast is -87.7% (active); with RXF 393 renal it was -78.6% (active); in the assay on SF-268 CNS, -60% (active); with SF-295 CNS, -92% (active); with SF-539 CNS it was -92.9% (active); in the assay on UACC-257 melanoma it was 24.1%. The growth was -80.6% (active) in the assay with M14 melanoma and -85.9% (active) in the assay on HCT-15 colon.

With `Cc1nc2ccccc2c(/C=C/c2ccccc2)c1C(=O)/C=C/c1ccc(Cl)cc1`, the growth is 34.8% in the assay on NCI-H23 lung; 50% with NCI-H322M lung; 11.7% in the assay with HOP-62 NSCLC; -37.6% (active) in the assay with NCI-H460 lung; 46.9% in the assay on HOP-92 NSCLC; -18.9% (active) with NCI-H522 lung. For the same compound, the growth in the assay on A549/ATCC NSCLC is 25.3%; in the assay on 786-0 renal it was 2.52% (active); in the assay with COLO 205 colon it was 31.3%; in the assay with DU-145 prostate, 4.72% (active); in the assay on K-562 leukemia it was 5.19% (active); in the assay with MALME-3M melanoma, 40.8%. The growth with MDA-MB-231 breast is 8.28% (active); in the assay on RXF 393 renal, -28.2% (active); with SF-268 CNS, 44.6%; in the assay with SF-295 CNS it was 29%; in the assay on SF-539 CNS it was 26.6%; in the assay on UACC-257 melanoma it was 29.9%. The growth is 17.1% with M14 melanoma and -13.2% (active) in the assay with HCT-15 colon.

As to `NCCNc1nc2ccc(F)cc2c2c(=O)c3cc(F)ccc3sc12`, the growth is 70.9% with NCI-H23 lung; 60.6% with NCI-H322M lung; 56.5% in the assay with HOP-62 NSCLC; -54.7% (active) with NCI-H460 lung; 17.4% in the assay with HOP-92 NSCLC; 30.9% with NCI-H522 lung. In addition, the growth in the assay on A549/ATCC NSCLC is 43.7%; in the assay on 786-0 renal it was 58.6%; in the assay on COLO 205 colon, -52.2% (active); with DU-145 prostate it was 7.23% (active); with K-562 leukemia, -44.2% (active); in the assay with MALME-3M melanoma, 99%. The growth was 6.98% (active) in the assay on MDA-MB-231 breast; 52.3% in the assay with RXF 393 renal; 48.9% in the assay with SF-268 CNS; 82.3% in the assay on SF-295 CNS; 73.6% in the assay with SF-539 CNS; 79.4% in the assay with UACC-257 melanoma. Further, the growth is 15.7% in the assay with M14 melanoma and 20.9% with HCT-15 colon.

As to `COC(=O)c1cc2c(n1Cc1ccccc1)-c1oncc1CCC2`, the growth was 81.5% in the assay with NCI-H23 lung; 114% in the assay on NCI-H322M lung; 72.9% in the assay on HOP-62 NSCLC; 94.7% with NCI-H460 lung; 75.3% with HOP-92 NSCLC; 39.1% in the assay on NCI-H522 lung. Further, the growth in the assay on A549/ATCC NSCLC was 49.3%; in the assay on 786-0 renal, 92.3%; in the assay on COLO 205 colon, 55%; with DU-145 prostate it was 102%; in the assay with K-562 leukemia, 17.8%; in the assay on MALME-3M melanoma, 49.5%. Further, the growth in the assay on MDA-MB-231 breast is 64.2%; in the assay on RXF 393 renal it was 73.7%; in the assay with SF-268 CNS it was 86.8%; in the assay on SF-295 CNS, 74.7%; in the assay with SF-539 CNS, 69.1%; with UACC-257 melanoma, 76.2%. The growth in the assay with M14 melanoma was 57.5%; in the assay with HCT-15 colon it was 40.9%.

As for `COc1ccc2sc(N(Cc3cccnc3)C(=O)c3ccc(C#N)cc3)nc2c1`, the growth with NCI-H23 lung was 96.3%; with NCI-H322M lung, 101%; in the assay with HOP-62 NSCLC, 94.4%; in the assay on NCI-H460 lung, 101%; in the assay on HOP-92 NSCLC, 60.7%; with NCI-H522 lung, 124%. In addition, the growth in the assay on A549/ATCC NSCLC was 81.9%; with 786-0 renal, 69.8%; in the assay on COLO 205 colon, 84%; with DU-145 prostate, 93.5%; with K-562 leukemia, 16.4%; in the assay on MALME-3M melanoma it was 60.9%. Besides, the growth was 71.5% with MDA-MB-231 breast; 92.8% in the assay on RXF 393 renal; 87.7% with SF-268 CNS; 35.6% in the assay on SF-295 CNS; 70.5% in the assay with SF-539 CNS; -46.3% (active) with UACC-257 melanoma. Also, the growth is 25.4% in the assay with M14 melanoma and 66.1% in the assay with HCT-15 colon.

Take `COc1ccc(C)c2sc(N(Cc3cccnc3)C(=O)c3ccc(C#N)cc3)nc12`: the growth in the assay with NCI-H23 lung is 7.42% (active); in the assay with NCI-H322M lung, 6.37% (active); in the assay with HOP-62 NSCLC, 7.67% (active); in the assay on NCI-H460 lung it was -24.4% (active); in the assay on HOP-92 NSCLC, -3.64% (active); in the assay with NCI-H522 lung, -22.2% (active). Moreover, the growth was 6.76% (active) in the assay on A549/ATCC NSCLC; -12.2% (active) with 786-0 renal; 1.84% (active) in the assay with COLO 205 colon; 17.3% with DU-145 prostate; 4.61% (active) in the assay on K-562 leukemia; -15.2% (active) in the assay with MALME-3M melanoma. In addition, the growth with MDA-MB-231 breast is -4% (active); in the assay on RXF 393 renal, -31% (active); in the assay on SF-268 CNS it was 10.9%; with SF-295 CNS, -28.9% (active); with SF-539 CNS, -26% (active); with UACC-257 melanoma it was -15.5% (active). For the same compound, the growth with M14 melanoma was 4.95% (active); with HCT-15 colon, 17.5%.

`O=C(Nc1ccsc1C(=O)NC1CCCCC1)c1ccc(F)cc1`: the growth is 100% with NCI-H23 lung; 116% in the assay on NCI-H322M lung; 103% with HOP-62 NSCLC; 98.3% in the assay with NCI-H460 lung; 71.1% in the assay with HOP-92 NSCLC; 108% in the assay with NCI-H522 lung. The growth is 103% in the assay with A549/ATCC NSCLC; 101% with 786-0 renal; 104% with COLO 205 colon; 119% with DU-145 prostate; 88.5% with K-562 leukemia; 99.9% in the assay on MALME-3M melanoma. Moreover, the growth in the assay with MDA-MB-231 breast is 87.2%; in the assay with RXF 393 renal, 95.6%; in the assay with SF-268 CNS, 104%; in the assay on SF-295 CNS it was 110%; in the assay with SF-539 CNS, 101%; with UACC-257 melanoma it was 114%. Also, the growth with M14 melanoma was 101%; with HCT-15 colon, 95.6%.
